Compound activity: PubChem BioAssay, National Center for Advancing Translational Sciences (NCATS)
A-T KAP1 phos: qHTS Assay for Identifying a Potential Treatment of Ataxia-Telangiectasia; F2112 A-T fibroblasts, KAP-1 phosphorylation AlphaLISA; neocarzinostatin DNA damage 30 min before lysis; Potency, µM (series often up to 57.5 µM), for the others: at the highest dose activation, most hits filed as activators; actives 0.19% (n = 320,000); further: potency means the concentration at half of the fitted maximal effect; % of control where 0% means no effect; nearly all actives have a fitted effect of over 45% in size
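ATM-like activity read as KAP-1 phosphorylation via AlphaLISA donor/acceptor antibody pairs after lysis and 6 hr at 25C. Cells were ATM-null patient fibroblasts (F2112, hTERT), dosed 60 min, then exposed to the DSB inducer NCS for 30 min.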
TRPV1 ag: HTS Assay for Compounds that Act as Agonists of the Vanilloid Receptor 1. TRPV1-expressing cells, Fluo-8 calcium influx, agonist mode. Transient receptor potential cation channel subfamily V member 1 (Homo sapiens), Q8NER1. activation, % at 8.33 µM. actives 0.19% (n = 320,000); in the data active means activation above about 80%; inconclusive means between about 30% and that limit; further: 0% is about no effect
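TRPV1-expressing cells were cultured overnight at 35.5C and loaded with Fluo-8 calcium dye for 40 to 90 min at room temperature. After a 10 s baseline, compound was added and calcium influx was read kinetically for 3 min (ex 480/em 520 nm).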
TRPV1 PAM: HTS Assay for Compounds that Act as Potentiators of the Vanilloid Receptor 1; Transient receptor potential cation channel subfamily V member 1 (Homo sapiens), Q8NER1; potentiation, % at 8.33 µM; actives 0.02% (n = 320,000); TRPV1-expressing cells, Fluo-8 calcium influx, capsaicin EC20 potentiation; AID 540277, 2011; in the data active means potentiation above about 80%; inconclusive means between about 30% and that limit; further: 0% is about no effect
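Fluo-8 calcium influx in TRPV1-expressing cells, kinetic read (ex 480/em 520 nm). Compound added and read 3 min for agonist activity, followed by capsaicin at EC20 final and 2 min further read for enhancement.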
CBFb RUNX1 block: qHTS Assay for Compounds Blocking the Interaction Between CBF-beta and RUNX1 for the Treatment of Acute Myeloid Leukemia | Runt-related transcription factor 1 (Homo sapiens) + Core-binding factor subunit beta … | Potency, µM (top dose mostly 59.8 µM), for inactives: at the highest dose activity, negative = inhibition, hits mostly inhibitors | 230,000 tested, under 10 active | AlphaScreen CBFb-His/RUNX1-biotin binding, biochemical; further: % of control where 0% means no effect
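CBF-beta (His) and RUNX1 (biotin), 30 nM each; 20 min preassociation; + compound, 15 min; + beads 50 ng each (Ni, streptavidin), 90 min; RT; AlphaScreen read.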
Apoferritin bind: qHTS Assay for Identification of Novel General Anesthetics; apoferritin/1-aminoanthracene competitive binding, fluorescence; Potency, µM (highest dose often 77.5 µM), for inactives: at the top dose activity change, negative = displacement, hits mostly inhibitors; actives 0.074% (n = 350,000); AID 485281, 2010; further: potency means the concentration at half of the fitted maximal effect; on the % scale 0 is the no-effect control and ±100 the full control effect; nearly all actives have a fitted effect of over 20% in size
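Horse-spleen apoferritin (10 uM) in 50% saturated 1-aminoanthracene in PBS was incubated 10 min at room temperature with compound. Fluorescence (ex 380, em 535 nm) was normalized to free and bound 1-AMA, with concentration-response fitted by a four-parameter Hill equation.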
Active calls of the source: *; ? = inconclusive; · = no result given; [ ] = another dose, or the depositor's remark. Only some compounds are listed: those with a hit (about 0.39% of all), similar ones and a draw of the others. Unless noted, the call rests on the fitted dose curve; in most records, active means well fitted curve in the direction sought with a large enough effect; inconclusive means small, poorly fitted or top-dose-only effect, or another doubt; inactive means no such curve, though single readings can be large; an effect the other way counts as inactive or inconclusive.

SMILES	A-T KAP1 phos	TRPV1 ag	TRPV1 PAM	CBFb RUNX1 block	Apoferritin bind
COC(=O)CC1c2ccccc2C=C(/C=C/c2ccc3c(c2)OCO3)N1C(=O)OC (stereo not drawn)	·	·	·	-4%[13.1 µM]	·
Cc1ccc(NC(=O)c2ccc(C)cc2)cc1	11%	81*	5	·	·
COc1ccc(-c2nc3cnccn3c2NCc2ccccc2)cc1SC1CCCCC1	?	?	15	·	·
COc1ccc(N2CCN(C(=O)Cc3ccc(OC)c(OC)c3)CC2)cc1	-4%	?	-15	·	-5%
Cc1ccc(Oc2ccc(C(=O)NCc3ccncc3)cc2)cc1	3%	?	-4	-5%	?
CC(C)Nc1nc(C#N)nc(Nc2ccccc2)n1	·	·	·	·	-20%
Cc1cc(N2CCCC(C(=O)Nc3ccc4c(c3)CCC4)C2)n2ncnc2n1 (stereo not drawn)	2%	93*	10	1%	-12%
CCOC(=O)c1c(NC(=O)COC(=O)c2ccccn2)sc(C(=O)N(C)C)c1C	8%	10	103*	·	·
O=[N+]([O-])c1ccc2c(c1)S(=O)(=O)C=C2	·	·	·	10%	-6%
N#CCCCS(=O)(=O)c1nnnn1-c1ccc(Br)cc1	·	·	·	10%	·
Cc1ccc(-n2nc(C)c3c(C)c(CCC(=O)NCc4ccccc4)c(C)nc32)cc1	1%	82*	8	1%	-3%
CSCC[C@H](NC(=O)[C@@H](NC(=O)[C@H](CCC(=O)O)NC(=O)[C@H](CCSC)NC(=O)[C@H](CC(N)=O)NC(=O)[C@H](CCC(=O)O)NC(=O)[C@H](CC(N)=O)NC(=O)[C@H](CO)NC(=O)[C@H](C)N)[C@@H](C)O)C(=O)O	·	·	·	5%	12%
C=CC[C@@H]1Cc2c(Br)ccc(Br)c2[C@@H](CC=C)N1	40µM*	-1	9	-10%	-10%
Oc1cccc(NC(=S)N=Nc2c(O)[nH]c3ccccc23)c1	1.3µM*	-3	5	6%	?
CCCOc1ccc(-c2nnn(CC(=O)N3CCCC(C)C3)n2)cc1 (stereo not drawn)	40µM*	25	-22	11%	5%
CCC(C)NC(=O)c1cn(CCOC)c(=O)c2c1c1ccccc1n2C (stereo not drawn)	8.9µM*	0	10	·	-5%
CSCC[C@@H]1NC(=O)[C@@H](NC(=O)[C@H](CCCNC(=N)N)NC(=O)[C@H](CC(C)C)NC(=O)[C@H](CCSC)NC(=O)[C@H](CC(=O)O)NC(=O)[C@H](Cc2ccccc2)NC(=O)[C@@H](N)CC(=O)O)CSSC[C@@H](C(=O)N[C@@H](Cc2c[nH]c3ccccc23)C(=O)N[C@@H](CCC(N)=O)C(=O)N[C@@H](Cc2ccc(O)cc2)C(=O)O)NC(=O)[C@@H]2CCCN2C(=O)[C@H](CCCNC(=N)N)NC(=O)[C@H](Cc2ccccc2)NC(=O)[C@H](C(C)C)NC(=O)[C@H](CCCNC(=N)N)NC(=O)CNC(=O)[C@H](CC(C)C)NC1=O	·	·	·	7%	-13%
COc1cccc(CC(=O)N2CCc3nc(-c4ccc(OC)cc4C)c4c(c3C2)CO[C@@H](c2ccccc2)C4)c1	·	·	·	2%[13.1 µM]	·
Cc1ccc(CNC(=O)CCc2c(C)nc3c(c(C)nn3-c3ccc(C)cc3)c2C)cc1	-9%	?	2	17%	-2%
CC(C)c1ccc(NC(=O)N2CCC(c3nc4ccccc4o3)CC2)cc1	-3%	97*	-16	-2%	-18%
O=C(Cc1cccs1)Nc1nc2c(ccc3ccccc32)s1	30%	81*	-5	-3%	8%
CCC(=O)NC(c1ccco1)c1cc(Cl)c2cccnc2c1O (stereo not drawn)	2%	2	11	?	-15%
CCC1CCCCC1	·	·	·	14%	-2%
COc1ccc(/C=N/NC(=O)c2cc(C)n(-c3ccccc3)c2C)cc1OC	-7%	?	-7	-5%	-8%
